The source of these data is PubChem BioAssay AID1508621 (National Center for Advancing Translational Sciences (NCATS), 2021).

Results filed as inconclusive are left out. A call without a number means that no potency is given here. The source made the active and inactive calls. Calls come from the whole dose curve; as a rule, active = well fitted inhibition curve with a large enough effect; inconclusive = small, poorly fitted or top-dose-only effect; inactive = no such curve, though single readings can be large or run the other way.
Potency is the fitted concentration of half-maximal effect.

This assay can be described thus: Confirmatory qHTS for Identification of Small Molecule Inhibitors of Huntingtin Promoter Activity. Note: nearly all actives have a fitted effect of over 65% in size. The settings on record: HEK293 HTT promoter firefly luciferase reporter, 24 h; series mostly up to 57.5 µM. A digest of the protocol:
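Activity normalized between vehicle control (0%) and zero RLU (-100%) from firefly luminescence (Dual-Glo). Compounds, up to 57.5 uM final, incubated 24 h at 37C on HEK293 reporter cells plated 24 h earlier.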
(In qHTS, concentration-response curves come from the screen itself.)
In the case of `O=C(Nc1nc2cccc(-c3ccc(CN4CCS(=O)(=O)CC4)cc3)n2n1)C1CC1`, the Potency result was “inactive”. In the case of `CC(=O)N1CCc2c(sc(NC(=O)CSc3ccccc3)c2-c2nc3ccccc3s2)C1`, the Potency is 26.9 µM (active). Consider `O=C(CSc1ccc(-c2ccccn2)nn1)Nc1ccc(F)c(F)c1`, for which the Potency result was “inactive”. For `CCOc1ccc(Nc2ncnc3c2nc2n3CCCCC2)cc1`, the Potency result is “inactive”. Regarding `COC(=O)c1c(C)oc2ccc(N(C(=O)c3ccncc3)S(=O)(=O)c3ccc(OC)cc3)cc12`, the Potency was 3.79 µM (active). `O=C(O)c1cc(-n2c(/C=C\c3ccc(F)cc3)nc3ccccc3c2=O)ccc1Cl`: the Potency entry was “inactive”. For `CCCCN1CC(c2nc3ccccc3n2CCCCOc2ccc(C)c(C)c2)CC1=O` (stereo not drawn), the Potency was 19 µM (active). Take `COc1ccc(-c2nc(CSCC(=O)N3CCN(c4cc(Cl)ccc4C)CC3)c(C)o2)cc1`: the Potency was 9.53 µM (active).

In the case of `CN1C(=O)c2ccccc2Sc2ccc(NC(=O)NCc3ccc(Cl)cc3)cc21`, the Potency was 23.9 µM (active). As for `Cc1cc(C)cc(NC(=O)Nc2cccs2)c1`, the Potency result was “inactive”. For the molecule `CCOc1ccccc1C(=O)Nc1nc2c(s1)CC(C)CC2` (stereo not drawn), the Potency entry was “inactive”. The same measure for `Cc1cc(SCC(=O)Nc2nsc(-c3ccc(C(C)(C)C)cc3)n2)nc2ccccc12`: “inactive”; for `CN(C)c1ccc(Nc2nc(N)n(C(=O)c3c(F)cccc3F)n2)cc1`: “inactive”.

As for `Cc1ccc(-n2ncc3c(N(CCO)Cc4ccccc4)ncnc32)cc1`, the Potency result is “inactive”. The same measure for `Cc1ccc(NC(=O)c2ccc(C)c(S(=O)(=O)N3CCCCCC3)c2)cc1`: “inactive”; for `CCS(=O)(=O)c1oc(-c2ccc(F)cc2)nc1S(=O)(=O)c1ccc(Br)cc1`: “inactive”; for `NC(=O)Nc1cc(-c2ccc(CN3CCOCC3)cc2)sc1C(N)=O`: “inactive”. For `CCOc1ccc(S(=O)(=O)N(C(C)=O)c2ccc3oc(C)c(C(=O)OC)c3c2)cc1`, the Potency is 4.78 µM (active). With `CCc1ccc2c(c1)-c1ccccc1S(=O)(=O)N2CC(=O)N1CCC(C)CC1` the entry was “inactive”; with `CN(C)Cc1c(C(=O)NCCOc2ccc(C(=O)NO)cc2)oc2ccccc12`, “inactive”; with `CCS(=O)(=O)c1ncc(Cl)c(C(=O)N(Cc2ccccc2)c2ccc(OC)cc2)n1`, 10.7 µM (active).

On to `CC(C)OCc1cc(CN2CCN(c3cccc(C(F)(F)F)c3)CC2)c(O)c2ncccc12`, for which the Potency was 9.53 µM (active). As for `Cc1cc(C)c(Cn2c3ccccc3c3cnn(CC(=O)N4CCCCC4)c(=O)c32)c(C)c1`, the Potency result was “inactive”.
